Source: PubChem BioAssay (Sanford-Burnham Center for Chemical Genomics)
This is a sample that favours compounds with a hit; in the whole collection about 4% have one here.
TROY NFkB inh – inhibitors of TROY-driven NF-kB signaling, primary screen, Q293 LMP1-TROYcd cells, NF-kB luciferase, uHTS; AID 1347056, 2019; inhibition, % at 10 µM; Q293 LMP1-TROYcd NF-kB luciferase reporter, 4 h; 360,000 compounds, 0.98% hits;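 active means compounds whose plate-normalised and pattern-corrected inhibition of the luciferase reporter signal at the single screening dose is 50% or more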
TWEAK-Fn14 inh – inhibitors of TWEAK-Fn14 signaling, primary screen, luciferase reporter cells, uHTS | 360,000 compounds, 2% hits | AID 1159606, 2016 | TWEAK-stimulated Fn14 reporter cells, luciferase luminescence, 8 h | inhibition, % at 10 µM; in the data active means inhibition above about 50%
KKLEB tox – cytotoxicity in KKLEB CF airway cells, primary screen, cytotoxicity control for CF NF-kB inhibitor project, cell-based, uHTS, fluorescence assay plates; KKLEB CF airway cells viability, ATPlite luminescence, overnight; hits give low values; cells stimulated with P. aeruginosa culture filtrate; activity change (cytotoxicity), % at 5 µM; 360,000 compounds, 0.36% hits;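 active means corrected activity change at or below -50% at 5 µM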
Peg3 prom inh – Peg3 promoter-driven luciferase inhibitors, primary screen, cell-based, HeLa, luciferase luminescence; 360,000 compounds, 1.7% hits; inhibition, % at 20 µM; HeLa PEG-Prom luciferase reporter, overnight; AID 588405, 2011;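 active means inhibition of at least 50% at 20 µM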
HIF-2a block – HIF-2a reporter inhibitors, primary screen, luminescence, 786-0 RCC cells; 786-0 RCC cells HIF-2a reporter, luciferase luminescence, overnight; inhibition, % at 18.8 µM; 360,000 compounds, 0.72% hits; AID 624352, 2012;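 active means inhibition of the luminescence signal of 40% or more relative to plate controls, in a single-dose primary screen at 18.75 µM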
CF NFkB block – inhibitors of PAF-induced NF-kB signaling, primary screen, cell-based, GFP fluorescence, uHTS; KKLEB NF-kB-GFP reporter, GFP fluorescence overnight; inhibition, % at 5 µM; 360,000 compounds, 0.86% hits;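 active means at least 50% inhibition at 5 µM, scaled per plate between neutral and stimulator controls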;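 further: PAF is a Pseudomonas aeruginosa culture filtrate used as stimulus; plate controls were PAF-stimulated DMSO wells for no effect and unstimulated DMSO wells for full effect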
Starred values were filed as active, the others as inactive; . = not tested or not shown.

SMILES	TROY NFkB inh	TWEAK-Fn14 inh	KKLEB tox	Peg3 prom inh	HIF-2a block	CF NFkB block
Cc1ccc(S(=O)(=O)N(C)C)cc1NC(=S)NC12CC3CC(CC(C3)C1)C2	5	-12	-4	28	29	12
CCOc1ccc2nc(NC(=O)c3ccoc3C)sc2c1	32	63*	-3	-45	-69	-1
N#Cc1cc(C(=O)c2cc(Br)ccc2O)cn(C2CCCCC2)c1=O	35	5	-7	52*	3	33
Nc1ncnc2c1ncn2[C@@H]1O[C@H](C(=O)NCc2ccc(OC(F)(F)F)cc2)[C@@H](O)[C@H]1O	-2	-3	-6	6	25	-36
O=C(NNc1nc2ccccc2s1)c1ccccc1F	69*	3	-2	-45	-72	-2
CCSc1n[nH]c2nc3c(c(=O)n12)C1(CCCCC1)Cc1ccccc1-3	52*	-8	-9	-15	4	11
O=C1CSC(=S)N1Nc1ccccc1	-6	-2	18	2	14	-16
COC(=O)c1sccc1N/N=C/c1ccc(OC)c(OC)c1OC	-57	-54	-3	-266	-266	4
O=C(Nc1ccccc1-c1ccccc1)c1ccc(Cl)c([N+](=O)[O-])c1	-6	-21	0	94*	25	-10
Cc1[nH]nc(-c2ccc(O)cc2O)c1-c1ccc(Cl)cc1	38	27	1	30	19	-2
O=C(Nc1cccc(Cl)c1N1CCCCC1)c1ccc2c(c1)OCCO2	2	-15	-5	-14	-3	-2
O=C(Nc1ccccc1)Nc1cc(OCC(F)(F)F)cc(OCC(F)(F)F)c1	43	59*	-51*	42	-13	46
CCc1nnc(NC(=O)Nc2ccccc2OC)s1	-62	5	3	-153	-293	15
COc1ccc(NC(=O)COC(=O)/C=C/C(=O)OCC(=O)Nc2ccc(OC)c(Cl)c2)cc1Cl	-11	39	-8	56*	22	-22
N=c1n(CC(=O)c2ccc([N+](=O)[O-])cc2)c2ccccc2n1Cc1ccccc1Cl	9	33	-9	85*	9	5
CCC(=O)Nc1cc2nn(-c3ccc(C)cc3)nc2cc1C	90*	93*	-32	62*	-40	-6
Cc1ccc(S(=O)(=O)NCc2ccc(C(=O)N3CCN(c4ccc([N+](=O)[O-])cc4)CC3)cc2)cc1	38	50*	9	18	20	-1
COc1ccc(NC(=O)C2C3C=CC4(O3)C2C(=O)N(CCN2CCCCC2)C4C(=O)NC2CCCC(C)C2C)cc1 (stereo not given)	-5	37	-6	3	1	-8
O=C(Nc1ccc2ccccc2c1)C(c1ccc(C(F)(F)F)cc1)n1c(=O)c(-c2cc3ccccc3[nH]2)nc2ccccc21 (stereo not given)	.	.	.	.	-42	.
COc1ccc(CC(=O)Nc2nc(-c3ccc(F)c(F)c3)cs2)cc1	55*	47	9	-9	-36	-26
O=c1c(=NNc2ccccc2Cl)c(=O)c2ccccc12	67*	98*	-44	-6	-144	-9
COc1cc(/C=C/c2nc3ccccc3c(=O)[nH]2)cc(Cl)c1O	-34	-27	-6	-38	-13	20
O=C(CN1C(=O)/C(=C/c2ccccc2F)Sc2ccccc21)NCC1CCCO1 (stereo not given)	-4	-14	-1	20	-17	19
CCOC(=O)N1CCN(C(=O)c2ccc3c(c2)sc2nc(-c4ccccc4)cn23)CC1	59*	29	-5	-169	-305	-1
Cc1ccc(S(=O)(=O)N2CCN(c3ccnc4cc(Cl)ccc34)CC2)cc1C	25	10	-26	4	22	19
SMILES	TROY NFkB inh	TWEAK-Fn14 inh	KKLEB tox	Peg3 prom inh	HIF-2a block	CF NFkB block
O=[N+]([O-])c1ccc(COc2cccc(CN3CCCCC3)c2)cc1	-1	0	3	-2	-11	-18
COC(=O)c1ccc(CCc2cc(O)ccc2O)cc1	4	87*	-6	-84	32	23
O=C(O)CCC(=O)N1CCN(S(=O)(=O)c2ccc3ccccc3c2)CC1	20	41	3	13	7	-3
CCOC(=O)C1CCN(C(=O)CCC2CCCC2)CC1	-9	-3	1	1	9	11
CCn1ccnc1CN(C)C(=O)c1cc(COc2ccccc2SC)on1	-29	-36	-3	-209	-216	21
O=C(CSc1nccn(-c2ccc3c(c2)OCCO3)c1=O)Nc1ccccc1	66*	62*	10	-104	-87	-13
COc1ccc(C(C(=O)NC2CCCC2)N(C(=O)c2snc(C(N)=O)c2N)c2ccccc2OC)cc1OC (stereo not given)	4	53*	4	-7	9	-24
Cc1cc(=O)[nH]c(SCC(=O)Nc2cccc3ccccc23)c1C#N	52*	15	0	1	-6	12
C=CC[n+]1ccc(/C=C2\C=Cc3cc(C)ccc3N2CC)c2ccccc21	50*	18	-33	43	-18	48
O=C(Nc1nncs1)c1cc2c(s1)CCC2	-59	-21	-15	-181	-184	5
COCCn1c(=NC(=O)c2ccc(S(=O)(=O)N3CCc4ccccc4C3)cc2)sc2cc(OC)ccc21	5	-15	-69*	12	10	55*
CCOC(=O)c1sc(NC(=O)Nc2ccc(Cl)cc2)cc1C	18	67*	-38	-118	-254	48
O=C1Cc2cc(O)ccc2O1	3	12	0	1	-1	5
CCc1nc2ccc(C(=O)NCc3ccc(OC)cc3)cn2c1N(C)CCC(C)C	13	-5	0	16	-8	0
